Among all 5,500 compounds or so, about 2,000 (36%) were called active. Not shown: some 18% with an inconclusive outcome. Cut-off read from the data, not from the text of the source: active = normalized growth mostly below about 0.91 (no sharp cut-off); inconclusive = no clear call, values can overlap the other calls; inactive = mostly above about 0.92. Some of the results follow.
Test: chemical genetic growth profiling, strain panel (AID 1159580);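 note: tested at 20 µM; growth read once vehicle control cultures reached saturation at 30 °C; 1 = growth at the plate median or of vehicle wells; lower values mean less growth of the strain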
Conditions: S. cerevisiae deletion strains, growth OD
[1] = locus YAR019C, strain CDC15, hits give low values
[2] = locus YBL105C, strain PKC1, hits give low values
[3] = locus YBR135W, strain CKS1, hits give low values
[4] = locus YBR160W, strain CDC28, hits give low values
[5] = locus YDL017W, strain CDC7, hits give low values
[6] = locus YDL028C, strain MPS1, hits give low values
[7] = locus YDL101C, strain DUN1, hits give low values
[8] = locus YDL108W, strain KIN28, hits give low values
[9] = locus YDL132W, strain cdc53, hits give low values
[10] = locus YDL214C, strain PRR2, hits give low values
[11] = locus YDR052C, strain DBF4, hits give low values
[12] = locus YDR054C, strain cdc34, hits give low values
[13] = locus YDR226W, strain ADK1, hits give low values
[14] = locus YDR477W, strain SNF1, hits give low values
[15] = locus YER123W, strain YCK3, hits give low values
[16] = locus YER133W, strain GLC7, hits give low values
[17] = locus YFL009W, strain cdc4, hits give low values
[18] = locus YFL029C, strain CAK1, hits give low values
[19] = locus YFR003C, strain YPI1, hits give low values
[20] = locus YFR019W, strain FAB1, hits give low values
[21] = locus YGR040W, strain KSS1, hits give low values
[22] = locus YGR052W, strain FMP48, hits give low values
[23] = locus YGR092W, strain DBF2, hits give low values
[24] = locus YHR030C, strain SLT2, hits give low values
[25] = locus YHR079C, strain IRE1, hits give low values
[26] = locus YHR082C, strain KSP1, hits give low values
[27] = locus YHR205W, strain SCH9, hits give low values
[28] = locus YIL147C, strain SLN1, hits give low values
[29] = locus YJL095W, strain BCK1, hits give low values
[30] = locus YJL157C, strain FAR1, hits give low values
[31] = locus YJR016C, strain ILV3, hits give low values
[32] = locus YJR066W, strain TOR1 (second series), hits give low values
[33] = locus YJR066W, strain TOR1, hits give low values
[34] = locus YKL048C, strain ELM1, hits give low values
[35] = locus YKL067W, strain YNK1, hits give low values
[36] = locus YKL101W, strain HSL1, hits give low values
[37] = locus YKL203C, strain TOR2, hits give low values
[38] = locus YLR113W, strain HOG1, hits give low values
[39] = locus YLR133W, strain CKI1, hits give low values
[40] = locus YLR403W, strain SFP1, hits give low values
[41] = locus YML070W, strain DAK1, hits give low values
[42] = locus YMR001C, strain CDC5, hits give low values
[43] = locus YMR205C, strain PFK2 (second series), hits give low values
[44] = locus YNL006W, strain LST8, hits give low values
[45] = locus YNL020C, strain ARK1, hits give low values
[46] = locus YNL161W, strain CBK1, hits give low values
[47] = locus YNL183C, strain NPR1, hits give low values
[48] = locus YNL207W, strain RIO2, hits give low values
[49] = locus YNL307C, strain MCK1 (second series), hits give low values
[50] = locus YOL078W, strain AVO1, hits give low values
[51] = locus YOL136C, strain PFK27, hits give low values
[52] = locus YOR061W, strain CKA2, hits give low values
[53] = locus YOR119C, strain RIO1, hits give low values
[54] = locus YOR231W, strain MKK1, hits give low values
[55] = locus YPL031C, strain PHO85, hits give low values
[56] = locus YPL153C, strain RAD53, hits give low values
[57] = locus YPL204W, strain HRR25, hits give low values
[58] = locus YPL209C, strain IPL1, hits give low values
[59] = locus YPL256C, strain CLN2, hits give low values
[60] = locus YPR025C, strain CCL1, hits give low values
[61] = locus YPR106W, strain ISR1, hits give low values
[62] = locus YPR111W, strain DBF20, hits give low values
[63] = strain NNK1, hits give low values
[64] = strain TSCII, hits give low values

Measured: normalized growth

COc1cccc(C(=O)C(C#N)=C(SC)SC)c1
active: [1] 0.875 | [2] 0.88 | [3] 0.87 | locus YBR136W, strain MEC1, hits give low values 0.879 | [4] 0.878 | [5] 0.881 | [6] 0.884 | [7] 0.901 | [8] 0.894 | [9] 0.874 | [10] 0.429 | [11] 0.879 | [12] 0.855 | [13] 0.87 | [14] 0.393 | [15] 0.256 | [16] 0.295 | [17] 0.869 | [18] 0.872 | [19] 0.88 | [20] 0.287 | locus YFR028C, strain CDC14, hits give low values 0.868 | [21] 0.331 | [22] 0.294 | [23] 0.206 | [24] 0.192 | [25] 0.307 | [26] 0.298 | [27] 0.321 | [28] 0.885 | [29] 0.264 | [30] 0.37 | [31] 0.874 | [32] 0.275 | [33] 0.268 | [34] 0.45 | [35] 0.508 | [36] 0.434 | locus YKL193C, strain SDS22, hits give low values 0.886 | [37] 0.291 | [38] 0.324 | [39] 0.44 | [40] 0.265 | [41] 0.346 | [42] 0.876 | [43] 0.526 | locus YMR277W, strain FCP1, hits give low values 0.881 | [44] 0.887 | [45] 0.432 | [46] 0.871 | [47] 0.298 | [48] 0.88 | locus YNL222W, strain SSU72, hits give low values 0.891 | [49] 0.293 | [50] 0.868 | [51] 0.301 | [52] 0.423 | [53] 0.317 | [54] 0.366 | locus YOR329C, strain SCD5, hits give low values 0.872 | [55] 0.309 | [56] 0.387 | [57] 0.294 | [58] 0.877 | [59] 0.292 | [60] 0.875 | [64] 0.867
inactive: locus YJL128C, strain PBS2, hits give low values 0.89 | [61] 0.893 | [62] 0.902 | [63] 0.89

CSC(SC)=C(C#N)C(=O)c1ccccc1Cl
inactive: [4] 0.937 | [5] 0.911 | [6] 0.934 | [8] 0.927 | [13] 0.911 | [19] 0.915 | [28] 0.937 | [61] 0.936 | [62] 0.934
active: [1] 0.422 | [2] 0.636 | [3] 0.816 | [7] 0.583 | [9] 0.626 | [10] 0.135 | [11] 0.826 | [12] 0.507 | [14] 0.134 | [15] 0.114 | [16] 0.116 | [17] 0.707 | [18] 0.326 | [20] 0.105 | [21] 0.13 | [22] 0.144 | [23] 0.118 | [24] 0.118 | [25] 0.134 | [26] 0.133 | [27] 0.0151 | [29] 0.119 | [30] 0.121 | [31] 0.863 | [32] 0.105 | [33] 0.105 | [34] 0.182 | [35] 0.163 | [36] 0.153 | [37] 0.0997 | [38] 0.147 | [39] 0.132 | [40] 0.0452 | [41] 0.113 | [42] 0.732 | [43] 0.179 | [44] 0.304 | [45] 0.115 | [46] 0.661 | [47] 0.133 | [48] 0.355 | [49] 0.106 | [50] 0.573 | [51] 0.101 | [52] 0.122 | [53] 0.125 | [54] 0.127 | [55] 0.108 | [56] 0.121 | [57] 0.117 | [58] 0.774 | [59] 0.161 | [60] 0.723 | [63] 0.342 | [64] 0.434
